Screens (PubChem)
Only some compounds are listed: those with a hit (about 2.8% of all), similar ones and a draw of the others.
NSD2 HMT inh: inhibitors of human histone methyltransferase NSD2 | O96028 | NSD2 peptide methylation, AlphaScreen, 120 min | inhibition, % at 12.5 µM | actives 0.54% (n = 310,000) | AID 743445; in the data active = inhibition above about 50%
Target sequence (O96028 whole entry, looked up): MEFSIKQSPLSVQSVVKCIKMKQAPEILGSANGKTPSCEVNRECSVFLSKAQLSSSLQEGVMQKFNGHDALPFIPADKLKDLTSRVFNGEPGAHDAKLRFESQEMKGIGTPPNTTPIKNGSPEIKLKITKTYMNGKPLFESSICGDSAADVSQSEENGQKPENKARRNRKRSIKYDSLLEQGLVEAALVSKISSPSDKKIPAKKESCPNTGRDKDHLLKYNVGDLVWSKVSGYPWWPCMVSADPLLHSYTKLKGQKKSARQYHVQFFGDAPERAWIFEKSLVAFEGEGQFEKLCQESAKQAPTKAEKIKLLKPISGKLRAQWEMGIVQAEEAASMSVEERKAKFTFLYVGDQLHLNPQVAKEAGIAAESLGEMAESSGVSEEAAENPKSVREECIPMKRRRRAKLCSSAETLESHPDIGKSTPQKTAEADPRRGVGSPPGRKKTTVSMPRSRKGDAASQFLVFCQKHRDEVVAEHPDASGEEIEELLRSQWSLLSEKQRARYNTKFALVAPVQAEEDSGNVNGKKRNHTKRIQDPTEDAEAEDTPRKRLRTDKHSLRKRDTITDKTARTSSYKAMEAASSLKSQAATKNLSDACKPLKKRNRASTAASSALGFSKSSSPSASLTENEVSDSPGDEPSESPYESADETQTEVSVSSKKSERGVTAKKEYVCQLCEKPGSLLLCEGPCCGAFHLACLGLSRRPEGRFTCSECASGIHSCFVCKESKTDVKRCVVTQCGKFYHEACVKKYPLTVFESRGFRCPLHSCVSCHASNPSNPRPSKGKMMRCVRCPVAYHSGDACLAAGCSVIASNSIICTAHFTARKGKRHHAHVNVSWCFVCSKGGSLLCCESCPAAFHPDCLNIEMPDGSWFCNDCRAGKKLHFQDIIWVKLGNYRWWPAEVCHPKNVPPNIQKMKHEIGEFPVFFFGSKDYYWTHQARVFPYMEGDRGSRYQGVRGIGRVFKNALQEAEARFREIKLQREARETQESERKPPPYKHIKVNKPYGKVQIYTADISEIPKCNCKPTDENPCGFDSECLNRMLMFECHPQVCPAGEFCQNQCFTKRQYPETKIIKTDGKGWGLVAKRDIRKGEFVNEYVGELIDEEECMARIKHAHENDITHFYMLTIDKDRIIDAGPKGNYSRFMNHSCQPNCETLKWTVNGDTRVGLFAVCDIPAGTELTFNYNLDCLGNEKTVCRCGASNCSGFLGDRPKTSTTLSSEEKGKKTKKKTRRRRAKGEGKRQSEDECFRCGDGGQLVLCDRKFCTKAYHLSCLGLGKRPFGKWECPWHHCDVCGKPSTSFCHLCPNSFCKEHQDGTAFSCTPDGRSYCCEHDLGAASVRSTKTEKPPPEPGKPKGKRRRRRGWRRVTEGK
Shn3 inh set2: Schnurri-3 reporter inhibition in Clone20 osteoblasts. inhibition, % at 12.5 µM. Clone20 osteoblast Shn3 3'UTR firefly luciferase, 24 h. AID 588674. actives 0.52% (n = 360,000);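 active = mean inhibition of at least 75% with every replicate also reaching 75%; inconclusive = mean inhibition at least 75% but some replicate below; inactive = mean inhibition below 75%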;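 note: 0% = median of neutral control wells and 100% = pilot-screen positive control compound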
PAX8 inh HTS: lowers PAX8-driven luciferase in RMG-I cells; RMG-I TPO-luciferase reporter, SteadyGlo, 24 h; inhibition, % at 12.6 µM; actives 1.2% (n = 360,000); AID 652154;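 active = mean replicate inhibition at least 60% with every replicate also reaching 60%; inconclusive = only one of the two criteria is met; inactive = mean below 60% and not all replicates reaching 60%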;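 note: luciferase light reporting Pax8 driven TPO promoter activity; plate controls were median of neutral control wells for no effect and mitoxantrone controls for full effect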
Env fusion inh: blocks HIV Env-driven cell-cell fusion | inhibition, % at 12.3 µM | actives 1.1% (n = 360,000) | HeLa-JRFL Env/CEM21 cell fusion, luciferase;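 active = mean replicate inhibition score of at least 50 and every replicate individually at or above 50; inconclusive = only one of the two criteria met; inactive = mean below 50 and not all replicates reaching 50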;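 note: 0% = plate neutral controls and 100% = maraviroc near 300 nM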
LMP1 NFkB inh: Epstein-Barr LMP1 NF-kappaB reporter inhibition; inhibition, % at 12.5 µM; actives 0.69% (n = 350,000); LMP1-induced NF-kappaB luciferase reporter cells, luminescence; in the data active = inhibition above about 41%; inconclusive = no clear call, values can overlap the other calls;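 note: 0% = neutral control wells and 100% = reference inhibitor control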
N-glyco inh: N-linked glycosylation inhibition | reporter increase, % at 12.5 µM | D54 ERlucT glycosylation luciferase reporter, 24 h; percent of 100 nM tunicamycin response | actives 0.23% (n = 360,000);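 active = mean luciferase reporter signal, scaled so untreated is 0 and the glycosylation-blocking control 100, at or above a set limit in every replicate; inconclusive = mean reaches the limit but not every replicate does; inactive = mean below the limit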;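 note: luciferase carries N-glycosylation sites so blocking glycosylation raises the light; 0% = median of neutral control wells and 100% = median of 100 nM tunicamycin wells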
Numbers without * were called inactive; u = inconclusive; x = no result given; [ ] = remark or other dose.

SMILES	NSD2 HMT inh	Shn3 inh set2	PAX8 inh HTS	Env fusion inh	LMP1 NFkB inh	N-glyco inh
C[C@H](CO)N1C[C@H](C)[C@@H](CN(C)C(=O)Nc2ccc(C(F)(F)F)cc2)OCCCC[C@H](C)Oc2ccc(NC(=O)Nc3ccc4c(c3)OCO4)cc2C1=O	x	x	6.3	38.8[16.7 µM]	x	x
COc1ccccc1C(CCNCc1ccc(N(C)C)cc1)c1ccc(OC(C)C)cc1 (stereo not given)	31.5	93.0*	38.0	55.3*	-23.8	-12.3
CSc1nc(N(C)C)nc(N(C)C#N)n1	5.4	8.8	17.4	12.5	6.5	1.6
Cc1nc2ccccc2c2c1CC(C(C)(Cl)Br)O2 (stereo not given)	x	90.3*	16.0	73.9*	18.2	-0.3
CSc1cccc(NS(=O)(=O)c2ccc3c(c2)CCN3C(C)=O)c1	-1.0	88.8*	44.8	13.0	24.4	-1.1
C=C(CN(C)C)C(=O)c1ccc(OC2OC(COC(C)=O)C(OC(C)=O)C(OC(C)=O)C2OC(C)=O)cc1 (stereo not given)	1.2	98.4*	83.2*	45.6	-6.5	-11.9
CCc1ccc(NC(=O)COC(=O)C2(c3ccc(Cl)cc3)CCCC2)cc1	-4.0	43.2	57.6	x	60.5*	-7.4
CCS(=O)(=O)N[C@H]1C=C[C@@H](CC(=O)N2CCCCC2)O[C@H]1CO	x	x	2.2	11.7[16.7 µM]	x	x
Cc1csc(-c2nc3ccccc3n2C(C(=O)NC(C)(C)C)c2ccccc2)c1 (stereo not given)	x	x	10.1	56.9*	x	x
C[C@@H]1CN([C@@H](C)CO)C(=O)c2cc(NC(=O)c3ccccc3)ccc2O[C@@H](C)CCCCO[C@@H]1CN(C)C(=O)c1ccccc1	x	x	7.7	-7.0[16.7 µM]	x	x
O=C(Nc1ncc(Br)s1)C(Cc1ccccc1)n1cccc1 (stereo not given)	x	-15.3	2.6	16.8	90.8*	-0.6
CCC(=O)N(C)C[C@H]1Oc2cc(-c3cccc(F)c3)ccc2S(=O)(=O)N([C@H](C)CO)C[C@@H]1C	x	x	x	11.9[16.7 µM]	x	x
O=C(C[C@H]1C=C[C@@H](NC(=O)NC2CCCCC2)[C@H](CO)O1)NCc1ccccc1	x	x	5.5	10.4[16.7 µM]	x	x
Cc1nc(N2CCN(C(=O)COc3ccccc3)CC2)c2c(C)c(C)sc2n1	-1.9	30.2	20.8	61.5*	8.4	1.4
O=S(=O)(NC1CC1)c1ccc(S(=O)(=O)N2CCCc3ccccc32)cc1	-0.8	59.7	x	68.6*	-6.3	-2.4
O=c1c2ccccc2cnn1CCOc1ccccc1	2.2	58.2	x	x	74.1*	-23.1
CS(=O)(=O)Nc1ccc2c(c1)[C@@H]1C[C@@H](CC(=O)NCc3ccc(-c4ccccc4)cc3)O[C@@H](CO)[C@@H]1O2	x	x	81.9*	x	x	x
C=CCN=C1NN=C(c2ccc3c(c2)OCCO3)CS1	0.6	-10.5	-30.7	31.7	46.6*	-14.8
C[C@@H]1CN([C@@H](C)CO)C(=O)c2cc(NS(=O)(=O)c3ccc(Cl)cc3)ccc2O[C@@H]1CN(C)Cc1ccc(Cl)c(Cl)c1	x	x	5.5	-31.2[16.7 µM]	x	x
COc1ccc2c3c([nH]c2c1)[C@H](CO)N(C(=O)Nc1ccc(F)cc1)CC31CN(S(=O)(=O)c2cn(C)cn2)C1	x	x	x	-34.2[16.7 µM]	x	x
CN(C)CCNc1ccc(CO)c2oc3ccc(O)cc3c(=O)c12	x	-13.8	x	44.0	-5.7	-5.1
Cc1cc([N+](=O)[O-])cc2ncccc12	-2.9	-8.0	x	x	1.2	0.2
CC[C@]12C(=O)N(C)C[C@H]([C@@H]3C(=O)N(Cc4ccccc4)C(=O)[C@@H]31)N2C(=O)c1ccc(C(C)(C)C)cc1	x	-3.5	9.8	57.5*	-7.5	-1.1
C[C@H](O)[C@@H]1CN2CCc3ccc(-c4ccc5c(c4)OCO5)cc3[C@@H]2C[C@@H]1N(C)C(=O)NC1CCCCC1	x	x	3.3	0.0	x	x
CCCCn1c(SCC(=O)NCc2ccco2)nc2c(sc3ccccc32)c1=O	9.4	27.8	-14.7	-32.4	-0.2	0.7
Cc1ccccc1S(=O)(=O)N1C[C@H](O)COC[C@H]2O[C@@H](CC(=O)NCc3ccccc3Cl)CC[C@@H]21	x	x	3.6	57.4*[16.7 µM]	x	x
C[C@@H]1CN([C@@H](C)CO)C(=O)c2cc(-c3ccccc3F)cnc2O[C@H]1CN(C)Cc1ccc(F)cc1	x	x	x	23.9[16.7 µM]	x	x
COC(=O)c1c(NC(=O)COc2ccc(Cl)cc2)sc2c1CC(C)(C)NC2(C)C	-1.4	74.4	5.7	57.3*	-128.1	-17.2
C[C@@H]1CN([C@@H](C)CO)C(=O)c2cc(N(C)C)ccc2O[C@@H](C)CCCCO[C@@H]1CN(C)Cc1ccccc1	x	x	30.1	-4.4[16.7 µM]	x	x
